# SMN2 splice enh – SMN2 splice variant enhancement; HEK293 SMN2-luciferase splicing reporter, luminescence, 30-36 h; Potency, µM (doses to about 46.1 µM), for inactives: at the highest dose activity change, positive = activation, actives largely listed as activators; 210,000 compounds, 2.8% hits; note: % of control where 0% means no effect; nearly all actives have a fitted effect of over 55% in size
#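 qHTS luciferase splicing reporter: luminescence rises when SMN2 exon 7 is included in transfected HEK293 cells. Compound exposure lasted 30-36 h at 37C, with 4.5 mM final sodium butyrate as control, followed by a ONE-Glo read.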
# FLuc counter – inhibits or activates purified firefly luciferase, miR-21 counter-screen. Potency, µM (highest dose often 57.5 µM), without a hit: at the top dose activity change, negative = inhibition, hits mostly inhibitors. AID 588342. P08659. 360,000 compounds, 6.9% hits. purified FLuc, Km substrates, luminescence inhibition;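 note: plate controls were vehicle for no effect and reference inhibitor for full effect; nearly all actives have a fitted effect of over 55% in size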
# Target sequence (P08659 whole entry, looked up): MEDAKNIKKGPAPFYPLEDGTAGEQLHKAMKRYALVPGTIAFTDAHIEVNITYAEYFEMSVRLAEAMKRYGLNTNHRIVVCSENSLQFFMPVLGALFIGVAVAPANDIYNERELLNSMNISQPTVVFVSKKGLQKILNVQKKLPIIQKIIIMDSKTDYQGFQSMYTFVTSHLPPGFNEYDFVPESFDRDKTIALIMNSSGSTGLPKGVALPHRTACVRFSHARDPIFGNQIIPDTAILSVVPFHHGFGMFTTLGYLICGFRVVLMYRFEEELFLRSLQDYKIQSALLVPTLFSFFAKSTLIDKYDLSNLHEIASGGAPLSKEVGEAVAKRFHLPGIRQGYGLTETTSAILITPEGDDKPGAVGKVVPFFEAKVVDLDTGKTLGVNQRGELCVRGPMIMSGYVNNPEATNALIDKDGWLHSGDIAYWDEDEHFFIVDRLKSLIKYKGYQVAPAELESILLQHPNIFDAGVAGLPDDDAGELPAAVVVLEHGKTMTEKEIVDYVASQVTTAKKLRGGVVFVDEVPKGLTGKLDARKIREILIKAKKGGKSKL
#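 Purified P. pyralis luciferase, 10 nM final, with Km-level 10 uM D-luciferin and 10 uM ATP in 50 mM Tris acetate pH 7.5, 10 mM Mg acetate, 0.01% Tween-20, 0.05% BSA; 6-point qHTS titration about 60 µM downward; luminescence read.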
# Rab9 prom act – Rab9 promoter activation; Huh7 Rab9 promoter-luciferase reporter, luminescence, 24 h; Potency, µM (top dose mostly 9.22 µM), inactives show at the highest dose activation, negative = inhibition, hits mostly activators; 320,000 compounds, 2.8% hits; AID 485297; note: % of control where 0% means no effect; nearly all actives have a fitted effect of over 60% in size
#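 Quantitative HTS format; Huh7 Rab9-luciferase reporter cells (1500/well) receive compound 2 h post-plating, incubate 24 h at 37 °C, then get luciferase reagent for 10 min before luminescence reading.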
# KinaseGlo FLuc – blocks Kinase-Glo luciferase, a counter-screen artifact. Q27757. Kinase-Glo luciferase, ATP luminescence, 8 min. Potency, µM (titrated, usually from 38.3 µM), for the others: at the highest dose activity change, negative = inhibition, hits mostly inhibitors. 200,000 compounds, 0.28% hits; note: % is set by controls: 0 for no effect and ±100 for the full control effect; nearly all actives have a fitted effect of over 60% in size
#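 Substrate mix (final 50 mM imidazole pH 7.2, 50 mM KCl, 7 mM MgCl2, 10 uM ATP, 0.01% Tween 20, 0.05% BSA) plus pin-tool compound, then Kinase-Glo detection mix; 8 min ambient, luminescence read.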
# NPC1 prom act – NPC1 promoter activation; Huh7 NPC1 promoter luciferase reporter, 24 h; Potency, µM (doses to about 9.22 µM), inactives show at the top dose activation, most hits filed as activators; 320,000 compounds, 2.4% hits; AID 485313; note: % of control where 0% means no effect; nearly all actives have a fitted effect of over 60% in size
#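 Stable NPC1-promoter luciferase Huh7 line; cpd (DMSO) 24 h, 37 °C, 5% CO2; Amplite luciferase reagent 10 min RT; luminescence readout. qHTS format.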
# Numbers without * were called inactive; ? = inconclusive; . = not tested or not shown; [ ] = dose if it differs, or a comment. Most compounds without a hit are left out; they make up all but 7.3% or so of the library. Calls come from the whole dose curve; as a rule, active = well fitted curve in the direction sought with a large enough effect; inconclusive = small, poorly fitted or top-dose-only effect, or another doubt; inactive = no such curve, though single readings can be large; an effect the other way counts as inactive or inconclusive. Potency is the fitted concentration of half-maximal effect.
SMILES,SMN2 splice enh,FLuc counter,Rab9 prom act,KinaseGlo FLuc,NPC1 prom act
NS(=O)(=O)c1ccc(-c2ccc(/C=N/NC(=O)c3ccccc3O)o2)cc1,.,6.7µM*,-3%,.,-2%
COc1ccc(N2CC(NC(=O)COc3ccccc3C)CC2=O)cc1OC (centres undefined),.,-4%,.,.,.
CC(=O)Nc1ccc(/C=N/Nc2nncc3ccccc23)cc1,.,12µM*,1.1µM*,.,2.8µM*
O=C(c1ccco1)N1CCN(c2ncnc3c(-c4ccccc4)nsc23)CC1,11%,11µM*,2.8µM*,-1%,3.2µM*
COc1ccc(C(=O)c2ccc(CC(=O)O)s2)cc1,-7%,12µM*,-3%,-2%,-3%
N#Cc1c(/N=C/c2ccco2)sc2c1CCCCC2,-10%,0.17µM*,3.5µM*,?,0.79µM*
COc1ccc(OCC(=O)Nc2ccc3c(c2)CCC3)cc1,.,.,16%,.,-6%
COc1cccc(NC(=O)C(=O)NCc2ccncc2)c1,13µM*,19µM*,?,-16%,2%
COC(=O)c1sc(NC(=S)NC(=O)c2ccccc2)nc1C,-4%,4.8µM*,2.5µM*,3%,?
COc1cccc(NC(=O)/C=C/c2ccc([N+](=O)[O-])cc2)c1,.,6µM*,?,.,?
CC(C)N(C(=O)COC(=O)c1ccc(Cl)c(S(N)(=O)=O)c1)C(C)C,1%,0%,7%,-2%,-4%
Cc1cc(=O)oc2cc(OCC(=O)N3CCN(c4ccccc4)CC3)c(Cl)cc12,.,19µM*,2%,.,-1%
CCCC(=O)Nc1cccc(-c2nc3cc(C)c(C)cc3o2)c1,?,0.6µM*,4µM*,-12%,2.2µM*
O=C(c1ccc(-c2ccccc2Cl)o1)N1CCCC(C(F)(F)F)C1 (centres undefined),.,13µM*,?,.,29%
Oc1ccc(N=Nc2ccc3c(c2)OCCO3)c2cccnc12,-55%,6µM*,-35%,-13%,-28%
Cc1ccc(-c2csc(NC(=O)c3c(C)noc3C)n2)cc1C,.,?,0%,.,3%
c1ccc(-c2ncc(-c3ccn[nH]3)s2)cc1,2.8µM*,3.4µM*,0.56µM*,-24%,1.4µM*
COc1cccc(CNC(=O)CCc2c(C)nn(-c3ccc(N4CCCC4)nn3)c2C)c1,.,4%,.,.,.
O=C(Nc1ccc(-c2cnco2)cc1)c1ccccc1,.,?,2.5µM*,.,3.2µM*
Cc1nn(-c2ccccc2)c2c1C(c1ccco1)C(C#N)=C(N)O2 (centres undefined),1%,13µM*,7%,-5%,0%
CCc1ccc(C(=O)c2cn(CC(=O)Nc3cccc(C)c3C)c3nc(C)ccc3c2=O)cc1,.,-5%,.,.,.
COc1ccc(-c2cc(C(=O)NCCCn3ccnc3)c3ccccc3n2)c(OC)c1,.,-4%,-2%,.,-2%
CCCCSc1nnc2c(n1)OC(c1ccc(Br)s1)N(C(C)=O)c1ccccc1-2 (centres undefined),1%,-3%,.,.,.
COc1ccc(-c2cc3ccccc3[nH]2)cc1,.,4.8µM*,2µM*,.,3.5µM*
O=C(COc1ccccc1)N1CCc2ccccc21,14µM*,5.4µM*,1.3µM*,-4%,?
SMILES,SMN2 splice enh,FLuc counter,Rab9 prom act,KinaseGlo FLuc,NPC1 prom act
Cc1ccc(/C=N/NC(=O)c2ccncc2)cc1,.,?,6%,.,-1%
Cc1cc(NC(=O)CSc2nnc(-c3cccc(Cl)c3)o2)no1,.,1%,23%,.,4%
Cc1ccc(CSc2nc3cccnc3n2Cc2ccc(C(=O)NCc3cccs3)cc2)cc1,.,0.95µM*,.,.,.
C[C@@H]1CCCC(CC(=O)O)(CC(=O)O)C1,-12%[9.22 µM],.,.,-2%[7.66 µM],.
COc1ccc2c(c1)c(=O)cc(-c1ccccc1)n2C,?,24µM*,12%,-1%,22%
COCCNc1ncnc2c1cnn2Cc1ccc(Cl)cc1,-1%,5%,-3%,2%,1%
CCN1C(=O)c2ccccc2S(=O)c2ccc(C(=O)NCc3ccc(Cl)cc3)cc21 (centres undefined),-22%,-6%,.,.,.
O=C(N/N=C/c1ccccc1)c1ccc(OCc2ccccc2)cc1,-23%,-2%,15%,-1%,1%
O=C(COC(=O)c1cccc(-n2cnnn2)c1)c1ccc(Br)cc1,.,6.7µM*,?,.,?
CC(=O)Nc1ccc2nc(NC(=O)CS(=O)(=O)c3ccccc3)sc2c1,.,?,-8%,.,2%
COc1ccc(-c2noc(N3CCC(C(=O)N4CCN(c5ccccc5F)CC4)CC3)n2)cc1,.,-9%,.,.,.
COc1ccccc1/C=C/C=N/NC(=O)c1ccncc1,9%,?,0%,3%,0%
C/C(=N\OC(=O)c1ccccc1F)c1nccs1,-14%,1.3µM*,3%,-29%,4%
C/C(=N\NC(=O)c1cc(C)nc2ccccc12)c1ccccn1,.,.,-24%,.,-9%
CC(C)C=O,0%,.,.,.,.
CC(=O)c1ccc(NC(=O)CSc2nccn2C)cc1,.,-8%,11%,.,22%
CC(C)(C)c1ccc(C(=O)NC2(C(F)(F)F)NC(=O)N(CCc3ccccc3)C2=O)cc1 (centres undefined),-5%,0%,.,.,.
Cc1ccc(C)c(CN2C(=O)c3ccccc3S(=O)c3ccc(C(=O)N4CCN(c5cccc(Cl)c5)CC4)cc32)c1 (centres undefined),?,0%,.,.,.
O=C(Nc1cccnc1)c1cc(-c2ccc(Br)cc2)on1,11%,2.1µM*,0%,-4%,-1%
Cc1cccn2cc(-c3cccc(S(=O)(=O)N4CCOCC4)c3)nc12,.,?,3%,.,-1%
CC(C)n1cnc2c(oc3ccccc32)c1=O,.,17µM*,11%,.,7%
CC(C)(C)S(=O)(=O)c1cnc(-c2ccc(Cl)cc2)nc1N,.,?,2.2µM*,.,2.5µM*
O=C(OCC(=O)c1ccc(Cl)s1)c1ccc2ccccc2n1,-3%,?,-1%,6%,0%
Cc1cccc(C(=O)Nc2cccc(C(=O)OCc3cc(=O)n4nc(C(C)C)sc4n3)c2)c1,.,-20%,.,.,.
CCc1ccc(OCC(=O)NNC(=O)Cc2cccs2)cc1,-9%,1%,2%,-5%,0%
CC1(C)OC(=O)C(=NNc2ccc(Br)cc2)C(=O)O1,-29%,19µM*,-4%,5%,-2%
Cc1cc(C(=O)CSc2n[nH]c(N)n2)c(C)n1-c1cccc(F)c1,?,24µM*,?,0%,28%
CCn1cnc2sc(C(=O)Nc3ccc4c(c3)OCO4)c(C)c2c1=O,13µM*,11µM*,2.8µM*,-7%,?
COc1ccc(C2CC2/C(C)=N/OC(=O)C2CC2)cc1 (centres undefined),16%,-7%,14%,4%,0%
